An excerpt weighted towards active compounds, which were near 5.4% of everything screened.
RORg inh: blocks mouse ROR gamma transcriptional activity; Potency, µM (top dose mostly 53.6 µM), hits mostly inhibitors; Drosophila S2 Gal4-RORgamma UAS-luciferase reporter, 20 h; P51450; actives 5.4% (n = 310,000); note: nearly all actives have a fitted effect of over 60% in size
Target sequence (P51450 whole entry, looked up, the tested form may be a part): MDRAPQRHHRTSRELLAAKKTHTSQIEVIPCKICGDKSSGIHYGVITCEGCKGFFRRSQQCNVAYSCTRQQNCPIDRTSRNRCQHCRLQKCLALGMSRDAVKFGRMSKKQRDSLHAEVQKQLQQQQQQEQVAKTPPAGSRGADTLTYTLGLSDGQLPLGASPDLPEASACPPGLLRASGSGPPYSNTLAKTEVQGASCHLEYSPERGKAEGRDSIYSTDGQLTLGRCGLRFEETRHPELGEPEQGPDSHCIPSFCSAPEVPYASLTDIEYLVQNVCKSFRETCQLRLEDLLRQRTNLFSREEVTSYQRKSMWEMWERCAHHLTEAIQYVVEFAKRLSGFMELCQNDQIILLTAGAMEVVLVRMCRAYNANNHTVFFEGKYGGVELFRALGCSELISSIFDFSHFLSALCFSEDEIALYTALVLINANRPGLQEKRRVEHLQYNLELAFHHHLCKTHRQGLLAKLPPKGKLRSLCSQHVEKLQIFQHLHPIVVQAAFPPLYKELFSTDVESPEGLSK
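A Gal4/UAS one-hybrid system in insect cells: metallothionein-promoter Gal4–ROR gamma fusion plus Photinus luciferase reporter. Copper sulfate 700 uM final, 20 hr ambient incubation, luminescent detection after 10 min with reagent.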
CtBP-E1A blk: blocks the CtBP interaction with E1A | actives 0.49% (n = 340,000) | activity change, % (concentration not given with the values) | AID 651724 | AlphaScreen GST-E1A/His-CtBP binding, 1536-well; stronger effect = lower value; in the data active = activity change below about -65%; inconclusive = mostly about -30% to -63%
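Protein mix (5X: 125 nM each GST-E1A, His-CtBP) was incubated with pinned compound 2 h at 37 deg C in dark, in 50 mM Tris pH 8.0 buffer with 300 mM NaCl. Glutathione donor and nickel acceptor beads followed; AlphaScreen signal read after 1 h.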
p53 reactivation: restores transcriptional activity of mutant p53; H1299 p53-A138V BP100-luciferase reporter, luminescence, 24 h; Potency, µM (titrated, usually from 92.2 µM), most hits filed as activators; actives 0.063% (n = 320,000); note: nearly all actives have a fitted effect of over 45% in size
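H1299 (p53-null), stable ts p53-A138V + BP100-Luc; 1000 cells/well, Opti-MEM/10% FBS; cpd 4 pt, 1:5; 24 h, 37 deg C, 5% CO2; detection reagent 10 min RT; luminescence.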
VP16 counter: Gal4-VP16 reporter inhibition counter-screen; Drosophila S2 Gal4-VP16 UAS-luciferase, luminescence, 20 h; Potency, µM (highest dose often 53.6 µM), most hits filed as inhibitors; actives 3.5% (n = 310,000);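 note: Gal4-VP16 expression switched on by copper sulfate through the metallothionein promoter; nearly all actives have a fitted effect of over 50% in size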
Six1-Eya2 blk: inhibitors of human Six1/Eya2 interaction; Q15475+O00167; AlphaScreen GST-Six1/His-Eya2 binding, biochemical; stronger effect = lower value; activity change, % (no concentration beside the values); actives 0.56% (n = 360,000); AID 651725; in the data active = activity change below about -65%; inconclusive = mostly about -30% to -63%
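Six1/Eya2 binding was read as AlphaScreen signal after compounds were pinned into GST-Six1 plus His-tagged Eya2 (5X stock 250/500 nM) in pH 8.0 Tris/NaCl/TCEP buffer, beads added, then incubated 1 h, 37 C, dark.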
Each line names hits and unclear results; the compound was inactive in the other large screens. Unless noted, calls come from the whole dose curve; as a rule, active = well fitted curve in the direction sought with a large enough effect; inconclusive = small, poorly fitted or top-dose-only effect, or another doubt; inactive = no such curve, though single readings can be large; an effect the other way counts as inactive or inconclusive.

CCC(C(=O)NC1CCCCCC1)c1ccccc1 (stereo unspecified)	none (no result: RORg inh, CtBP-E1A blk, p53 reactivation, VP16 counter)
Oc1ccccc1-c1cc(-c2ccco2)[nH]n1	RORg inh inconclusive, p53 reactivation inconclusive, VP16 counter inconclusive
Cc1ccc(-c2csc3ncnc(N4CCN(C(=O)c5ccccc5)CC4)c23)cc1	VP16 counter inconclusive
CCc1nnc(NC(=O)CSc2nc3cccnc3n2C2CCCCC2)s1	RORg inh 10µM, VP16 counter inconclusive
CCCOc1cccc(C(=O)NC(=S)Nc2cccc(C(F)(F)F)c2)c1	RORg inh 10µM, VP16 counter inconclusive
CCc1ccccc1Oc1nc(NCCOC)nc2cc(-c3ccccc3)sc12	none (no result: RORg inh, p53 reactivation, VP16 counter)
Cc1ccc(C(=O)Nc2ncc(C)s2)o1	RORg inh inconclusive
O=C(OCC(=O)N1CCc2ccccc21)c1cncc(Br)c1	none
COc1cc(NC(=S)NCCc2ccccc2)c(OC)cc1NC(=O)CC(C)C	RORg inh 10µM, VP16 counter inconclusive
O=C(NC(=S)Nc1ccccc1[N+](=O)[O-])c1ccccc1Cl	RORg inh 4µM, VP16 counter inconclusive
C=CCn1c(-c2ccc3ncccc3c2)n[nH]c1=S	RORg inh inconclusive, VP16 counter inconclusive (no result: CtBP-E1A blk)
CCC(=O)Nc1cccc(-c2ccc(N3CCCCC3)nn2)c1	RORg inh 2.51µM, p53 reactivation inconclusive, VP16 counter 2.82µM (no result: CtBP-E1A blk)
Cc1cccc(NC(=O)CSc2ccc(-c3ccccn3)nn2)c1C	CtBP-E1A blk -75, Six1-Eya2 blk -87
COc1ccc(NC(=O)CN(C)C2CCCCC2)c([N+](=O)[O-])c1	none
C=CCOC(=O)NC(c1ccc(F)c(F)c1)C(C(=O)CCl)C(=O)OC (stereo unspecified)	RORg inh inconclusive (no result: CtBP-E1A blk, p53 reactivation, Six1-Eya2 blk)
C[C@@H]1CCC2[C@@H](C)[C@@H](O)O[C@@H]3O[C@@]4(C)CC[C@@H]1[C@@]23OO4 (stereo partly specified)	none (no result: CtBP-E1A blk, p53 reactivation, Six1-Eya2 blk)
O=C(N/N=C/c1sc2ccccc2c1O)c1cccc2ccccc12	RORg inh 1.8µM, CtBP-E1A blk inconclusive, p53 reactivation inconclusive, VP16 counter 4.5µM, Six1-Eya2 blk inconclusive
O=C(CCl)N1N=C(c2cccs2)CC1c1ccco1 (stereo unspecified)	RORg inh 11µM, VP16 counter inconclusive
CCOC(=O)c1c(NC(=O)c2ccccc2)sc2c1CCc1ccccc1-2	none
COc1ccccc1COc1ccc2c(C)c(CCC(=O)O)c(=O)oc2c1C	RORg inh 7.9µM, VP16 counter inconclusive
COC(=O)c1sccc1OCc1cccc(OC)c1	VP16 counter inconclusive (no result: CtBP-E1A blk)
Fc1cccc(/C=N/NC(=S)Nc2ccccc2Cl)c1	RORg inh 0.71µM, p53 reactivation inconclusive, VP16 counter 1µM
CC(C)C[C@H](NC(=O)c1[nH]cnc1C(=O)N[C@@H](C)C(=O)OCc1ccccc1)C(=O)OC(C)(C)C	RORg inh 7.08µM, VP16 counter 15.8µM (no result: p53 reactivation)
O=C(NC(=S)N1CCCCCC1)c1ccccc1Cl	RORg inh 0.79µM, VP16 counter 1µM
COc1cc(C=NNc2ccccc2)ccc1OC(=O)c1ccccc1	none (no result: RORg inh, p53 reactivation, VP16 counter)
S=C(N/N=C/c1ccc(Cl)c(Cl)c1)Nc1ccccc1Cl	RORg inh 0.32µM, VP16 counter 0.79µM
CCC(=O)N/C(N)=N/c1nc(C)c2cc(C)c(C)cc2n1	RORg inh 1µM
CCN(CC)Cc1nc2c(c(=O)[nH]1)C1(CCCC1)Cc1ccccc1-2	RORg inh 2.8µM, VP16 counter 11µM
O=S(=O)(Nc1ccc(O)c(Sc2nc3ccccc3s2)c1)c1cccc2ccccc12	RORg inh inconclusive, VP16 counter 7.9µM
COC(=O)C1=C(C(=O)OC)[C@@H]2Nc3ccccc3[C@@]23C[C@@H](C(=O)OC)N(C(=O)c2cccs2)C3=N1	none (no result: RORg inh, p53 reactivation, VP16 counter)
COc1ccccc1OCC(=O)NNc1c2ccccc2nc2ccccc12	RORg inh 1.6µM, VP16 counter 0.79µM (no result: CtBP-E1A blk)
CCNc1ncc2nc(-c3ccc(F)cc3)c(=O)n(C)c2n1	none (no result: CtBP-E1A blk, p53 reactivation, Six1-Eya2 blk)
COc1ccc(C)cc1-n1nnnc1SC/C(O)=C(\C#N)c1nc2ccccc2[nH]1	RORg inh 12.6µM, VP16 counter inconclusive
O=C(NC(=S)Nc1cccc([N+](=O)[O-])c1)c1ccccc1	RORg inh inconclusive, p53 reactivation inconclusive (no result: CtBP-E1A blk)
Cc1cccc(C(=O)N/N=C/c2cc(Br)c(Br)o2)c1	RORg inh 11µM, VP16 counter inconclusive
COc1ccc(/C=C2\SC(=S)N(CC(=O)N3CCN(C)CC3)C2=O)cc1	none
C/C(=N\NC(=O)C1COc2ccccc2O1)c1ccc(Cl)s1 (stereo unspecified)	RORg inh 6.3µM, VP16 counter 18µM

Screens deposited in PubChem BioAssay by National Center for Advancing Translational Sciences (NCATS).
